Fh CTSL1 inh – blocks F. hepatica cathepsin L1 in PFM18AAP counter-screen; 0.49% of 300,000 active; inhibition, % at 5.96 µM; AID 1906; recombinant F. hepatica cathepsin L1, Z-Leu-Arg-MCA fluorescence;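 active means inhibition above the mean of all tested compounds plus 3 SD, set per screening campaign, cut at about 17% in these data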;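 further: 0% = plate median of test compound wells and 100% = 1 µM Z-Phe-Ala-diazomethylketone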
TPT1 inhibitor – blocks Candida albicans tRNA 2'-phosphotransferase; recombinant caTPT1, FP RNA substrate dephosphorylation; inhibition, % at 5 µM; 0.81% of 300,000 active;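 active means inhibition above the mean of all tested compounds plus 3 SD, set per screening campaign, cut at about 24% in these data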;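 further: plate controls were DMSO alone for no effect and ferristatin control at 100 nM for full effect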
PHOSPHO1 inh – PHOSPHO1 (human) inhibition. recombinant PHOSPHO1, absorbance phosphatase assay. inhibition, % at 13.3 µM. 1.1% of 290,000 active; in the data active means inhibition above about 60%
Rpn11 block – Rpn11 (human) deubiquitinase inhibition. O00487. human 26S proteasome, Ub4-pepOG fluorescence polarization; 20S core pre-blocked with epoxomicin. inhibition, % at 20 µM. 0.59% of 360,000 active. AID 588493;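 active means inhibition at 20 µM, scaled to each plate's controls, above about 33%, limit read from the data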
HNF4A DNA FP – change in binding of human HNF4 alpha to DNA; P41235; HNF4a-FITC DNA binding, fluorescence polarization, 1 h; activity change, % at 10 µM; 0.3% of 360,000 active; AID 1224865; in the data active means activity change above about 30%, passing the limit was not always enough
CendR NRP1 mod – modulators of CendR peptide binding to human neuropilin-1; O14786; FAM-RPARPAR peptide binding to NRP-1, fluorescence polarization; inhibition, % at 25 µM; 0.85% of 360,000 active; AID 602438;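 active means inhibition or corrected inhibition above about 18%, plus a signal ratio from 0.5 to 1.5, limit read from the data, passing the limit was not always enough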
TPT1 inh confirm – TPT1 (C. albicans) inhibition, confirmation; shares compounds with TPT1 inhibitor; recombinant caTPT1, fluorescence polarization, RNase T1 coupled; inhibition, % at 5 µM; 74% of 2,400 active; AID 2149;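 active means inhibition above the primary screen limit, the mean inhibition of all tested compounds plus 3 SD, cut at about 25% in these data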
RNase T1 counter – RNase T1 inhibition in TPT1 counter-screen. shares compounds with TPT1 inhibitor. 83% of 2,400 active. RNase T1 cleavage, fluorescence polarization, 1536-well. inhibition, % at 5 µM;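 active means inhibition above the solvent-only control well mean plus 3 SD, limit set per screening run, cut at about 23% in these data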;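 further: plate controls were DMSO wells with enzyme for no effect and wells without RNase T1 for full effect; inhibitors block cleavage so intact labeled substrate keeps polarization high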
Rpn11 inh conf – confirmation of human proteasome Rpn11 inhibitors | shares compounds with Rpn11 block | purified human 26S proteasome, Ub4-pepOG fluorescence polarization; proteasome pretreated with epoxomicin | inhibition, % at 20 µM | 29% of 1,900 active
MMP-2 inh – counter-screen for RPN11 inhibitors: inhibition of human MMP-2. 4% of 1,900 active. shares compounds with Rpn11 block. inhibition, % at 20 µM. recombinant MMP-2, FRET peptide cleavage fluorescence;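 further: human MMP-2 activated beforehand with APMA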
Thrombin FP – counter-screen for RPN11 inhibitors: inhibition of bovine thrombin | shares compounds with Rpn11 block | bovine thrombin cleavage of Ub4-pepOG, fluorescence polarization | inhibition, % at 20 µM | 13% of 1,900 active | AID 602333;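 active means mean inhibition at least 40% at 20 µM, or signal 3 deviations below plate average, so some actives read negative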;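 further: plate controls were thrombin with DMSO for no effect and buffer wells lacking thrombin for full effect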
Target sequence (P00735 whole entry, looked up): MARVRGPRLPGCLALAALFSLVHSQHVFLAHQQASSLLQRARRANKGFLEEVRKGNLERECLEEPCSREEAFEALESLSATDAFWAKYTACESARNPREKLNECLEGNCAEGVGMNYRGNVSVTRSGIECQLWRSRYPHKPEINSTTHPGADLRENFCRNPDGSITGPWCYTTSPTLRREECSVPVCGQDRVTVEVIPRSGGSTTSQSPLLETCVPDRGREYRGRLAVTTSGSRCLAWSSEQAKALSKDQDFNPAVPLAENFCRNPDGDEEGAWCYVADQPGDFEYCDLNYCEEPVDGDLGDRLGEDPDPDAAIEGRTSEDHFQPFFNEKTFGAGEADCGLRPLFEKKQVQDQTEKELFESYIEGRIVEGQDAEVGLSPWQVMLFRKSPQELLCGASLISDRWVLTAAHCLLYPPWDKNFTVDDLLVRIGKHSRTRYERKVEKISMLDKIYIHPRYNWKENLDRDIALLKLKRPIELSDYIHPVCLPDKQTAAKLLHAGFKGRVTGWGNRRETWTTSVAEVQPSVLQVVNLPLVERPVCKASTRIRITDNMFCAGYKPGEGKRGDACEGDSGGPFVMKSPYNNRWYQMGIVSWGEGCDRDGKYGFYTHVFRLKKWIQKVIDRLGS
Active calls of the source: *; . = no result given. Compounds with a hit are over-represented: about 3.3% of the library has one in this group of screens. Unless noted, no stated cut-off is given here; in the data, active means inhibition above about 40%; inactive means the rest.

SMILES | Fh CTSL1 inh | TPT1 inhibitor | PHOSPHO1 inh | Rpn11 block | HNF4A DNA FP | CendR NRP1 mod | TPT1 inh confirm | RNase T1 counter | Rpn11 inh conf | MMP-2 inh | Thrombin FP
Cc1cc(SCC(=O)c2ccccc2)nc(=O)[nH]1 | 1 | 3 | 30 | 22 | 6 | -4 | . | . | . | . | .
Cc1cccc(/C=N/c2sc3c(c2C#N)CCN(Cc2ccccc2)C3)c1O | 0 | 58* | 2 | 50* | 23 | -112 | 56* | 69* | 18 | -11 | -7
CS(=O)(=O)c1ccc(C(=O)OCC(=O)NCc2cccs2)cc1[N+](=O)[O-] | . | . | . | 41* | 4 | 23 | . | . | -23 | -32 | -33
CCOc1ccc2ccccc2c1C1NC(=O)N(C)C(C)=C1C(=O)OCCOC (centres undefined) | -2 | -4 | 20 | -3 | -1 | 4 | . | . | . | . | .
COc1cc(OC)cc(C(=O)OCCCOC(=O)c2cc(OC)cc(OC)c2)c1 | 1 | 6 | -1 | 0 | 0 | -6 | . | . | . | . | .
N#C/C(=C\c1ccc2c(c1)OCO2)C(=O)NCc1ccco1 | -2 | -2 | 40 | -3 | 6 | 5 | . | . | . | . | .
COc1cc2ccccc2cc1C(=O)Nc1sc2c(c1C(N)=O)CCN(C(C)C)C2 | 3 | 82* | 48 | 45* | 38 | -114 | 54* | 62* | 69* | -53 | 46*
Cc1nn(CC(=O)c2ccc(Cl)s2)c(C)c1[N+](=O)[O-] | 0 | 43* | 36 | 44* | 15 | -41 | 40* | 49* | 19 | 6 | 17
FC(F)(F)c1cc(-c2cccs2)nc2cc(-c3ccccc3)nn12 | -3 | 1 | 3 | -8 | 3 | -9 | . | . | . | . | .
CCOC(=O)N1CCN(C(=O)c2cccc(F)c2)CC1 | -2 | 1 | 46 | 7 | 2 | 5 | . | . | . | . | .
NNC(=O)c1sc2cc(C(F)(F)F)cnc2c1-c1ccccn1 | 3 | -4 | 24 | 4 | -2 | 1 | . | . | . | . | .
COc1ccc(/C=N/Nc2ccc([N+](=O)[O-])cc2)cc1Cn1cc([N+](=O)[O-])cn1 | 2 | 108* | 17 | 54* | 13 | -7 | 83* | 92* | -3 | -23 | -4
CN1C(=O)CC(c2cn(Cc3ccccc3)c3ccccc23)C1=O (centres undefined) | 0 | 26* | -1 | 54* | 18 | -64 | 50* | 61* | 21 | -28 | 23
O=C(CCCN1C(=O)/C(=C\c2ccco2)SC1=S)Nc1ccc(O)cc1C(=O)O | 0 | 27* | 7 | 40* | -39 | -82 | 10 | 18 | 8 | 27 | -3
O=[N+]([O-])c1ccc(-n2nnnc2-c2ccccc2)cc1 | -8 | 0 | 6 | 0 | 2 | -5 | . | . | . | . | .
CN(C)c1cccc(C(=O)Nc2ccc3nc4n(c(=O)c3c2)CCCCC4)c1 | 0 | -1 | -1 | -9 | 4 | 8 | . | . | . | . | .
Cc1ccc(OCc2ccc(C(=O)Nc3ccc(C(N)=O)cc3)o2)c([N+](=O)[O-])c1 | 4 | 0 | 8 | 134* | 10 | 3 | . | . | 13 | -36 | 7
Cc1cc(=O)[nH]c(N/N=C/c2c(O)n(-c3ccccc3)c(=O)c3ccccc23)n1 | -1 | 36* | 4 | 66* | 21 | -93 | 32* | 39* | 43* | -59 | 13
COc1ccc(C(=O)Nc2cc(OC)ccc2OC)cc1 | -1 | 0 | 7 | 4 | 2 | 14 | . | . | . | . | .
Cc1ccc(NC(=O)CO/N=C/c2ccc(N(C)C)cc2)cc1 | 0 | 93* | 3 | 77* | 72* | -191 | 106* | 113* | 108* | -44 | 96*
Cc1cccc(NC(=O)C23CCC(C)(C2Br)C3(C)C)c1 (centres undefined) | 4 | 0 | 16 | -7 | 3 | 0 | . | . | . | . | .
CCOC(=O)c1nnc2cc(-c3ccccc3)nn2c1C | 2 | -2 | -5 | 46* | 20 | 6 | . | . | 0 | -51 | -1
CCCC1=NN2C(=N)/C(=C\c3ccc(SCc4ccco4)o3)C(=O)N=C2S1 | 12 | 43* | 89* | 124* | 30 | -239 | 47* | 60* | 40* | -5 | 23
CCOc1ccccc1NC(=O)COc1cccnc1[N+](=O)[O-] | . | . | . | -1 | 3 | 13 | . | . | . | . | .
Cc1ccc[n+](CC(=O)Nc2cccc([N+](=O)[O-])c2)c1 | 2 | -2 | 16 | 1 | 0 | 0 | . | . | . | . | .
SMILES | Fh CTSL1 inh | TPT1 inhibitor | PHOSPHO1 inh | Rpn11 block | HNF4A DNA FP | CendR NRP1 mod | TPT1 inh confirm | RNase T1 counter | Rpn11 inh conf | MMP-2 inh | Thrombin FP
COc1ccc(/C=C2\SC(=S)N(CCCC(=O)Nc3cccc(C(=O)O)c3)C2=O)cc1OC | 6 | 36* | 20 | 54* | 25 | -117 | 50* | 66* | 83* | -38 | 66*
O=c1cc(Cl)[nH]c(=O)n1CCNc1ncc(C(F)(F)F)cc1Cl | -4 | 74* | 0 | 82* | 50* | -154 | 72* | 85* | 99* | 7 | 87*
CC(=O)NC1CCCC(NC(C)=O)C1 (centres undefined) | . | . | . | -1 | 4 | 0 | . | . | . | . | .
C=CCOc1cccc(CNCc2ccncc2)c1 | . | . | 5 | -7 | -2 | -4 | . | . | . | . | .
CCN(CC)c1ccc(/C=N/N=C(c2ccccc2)c2ccccc2)c(O)c1 | -2 | 36* | 25 | 50* | 29 | -52 | 98* | 104* | 0 | -22 | -24
CCN1CCN(S(=O)(=O)c2ccc(Cl)c(C(=O)N(C)CC(=O)Nc3c(C)cccc3C)c2)CC1 | . | . | . | 4 | -2 | 1 | . | . | . | . | .
COc1ccc(-c2ccc3[nH]c4c(c3c2)CCN2C[C@@H]([C@H](C)O)[C@@H](N(C)C(=O)Nc3cc(Cl)cc(Cl)c3)C[C@@H]42)cc1 | . | . | . | 41* | 17 | -22 | . | . | 26 | 5 | 3
COc1cc(/C=C(\C#N)C(=O)N2CCc3ccccc32)ccc1O | 3 | 36* | -5 | 81* | 0 | -36 | 71* | 76* | 11 | -16 | 10
O=C(Cn1cc(C(=O)COc2ccccc2)c2ccccc21)NCc1ccco1 | 3 | 34* | 7 | 38* | 19 | -91 | 26* | 38* | 60* | 21 | 39
CC(C)CCNC(=O)C1c2ccccc2Oc2ccccc21 | 3 | 3 | 9 | -1 | 3 | -11 | . | . | . | . | .
